From PubChem BioAssay
Only some compounds are listed: those with a hit (about 1.6% of all), similar ones and a draw of the others.
KCNQ2 inh – KCNQ2 (rat) channel inhibition; O88943; CHO-K1 KCNQ2, FluxOR thallium flux, 20 min; stronger effect = lower value; AID 2156; actives 1.1% (n = 310,000); B-score at 10 µM;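 active means fluorescence ratio B-score at most minus 3 library SDs, with starting brightness B-score within 2 library SDs, cut at about -5.5 in these data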
KCNQ2 enhance – potentiators of rat KCNQ2 potassium channel | O88943 | actives 0.54% (n = 310,000) | CHO-K1 KCNQ2, FluxOR thallium flux fluorescence; stronger effect = higher value | B-score at 10 µM;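 active means fluorescence ratio B-score at least 3 SD of library B-scores, with initial fluorescence B-score within 3 of them, cut at about 5.3 in these data; same plate scores as AID 2156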;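 further: B-score of peak minus minimum over baseline fluorescence ratio after K+ and Tl+ stimulus; positive B-score means potentiation of KCNQ2 with more thallium influx and brighter signal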
KCNQ2 inh conf – confirmation of rat KCNQ2 potassium channel inhibitors | activity change, negative = inhibition, % at 10 µM | actives 57% (n = 1,000) | KCNQ2-expressing cells, thallium flux, inhibition; stronger effect = lower value | shares compounds with KCNQ2 inh | AID 493025;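 further: 0% = vehicle wells and values are ratio percent relative to vehicle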
KCNQ1 spec – KCNQ2 inhibitor that also affects human KCNQ1 channel | activity change, negative = inhibition, % at 10 µM | actives 15% (n = 1,000) | shares compounds with KCNQ2 inh | AID 493026 | KCNQ1-expressing cells, FluxOR thallium flux fluorescence; stronger effect = lower value;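 active means activity change at least 3 SD of negative controls below their mean in both duplicate wells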;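 further: CHO cells stably transfected with KCNQ1 and depolarized by potassium stimulus; peak minus minimum fluorescence over baseline after thallium addition; 0% = vehicle negative control and -100% = blank without thallium stimulus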
Target sequence (P51787 whole entry, looked up): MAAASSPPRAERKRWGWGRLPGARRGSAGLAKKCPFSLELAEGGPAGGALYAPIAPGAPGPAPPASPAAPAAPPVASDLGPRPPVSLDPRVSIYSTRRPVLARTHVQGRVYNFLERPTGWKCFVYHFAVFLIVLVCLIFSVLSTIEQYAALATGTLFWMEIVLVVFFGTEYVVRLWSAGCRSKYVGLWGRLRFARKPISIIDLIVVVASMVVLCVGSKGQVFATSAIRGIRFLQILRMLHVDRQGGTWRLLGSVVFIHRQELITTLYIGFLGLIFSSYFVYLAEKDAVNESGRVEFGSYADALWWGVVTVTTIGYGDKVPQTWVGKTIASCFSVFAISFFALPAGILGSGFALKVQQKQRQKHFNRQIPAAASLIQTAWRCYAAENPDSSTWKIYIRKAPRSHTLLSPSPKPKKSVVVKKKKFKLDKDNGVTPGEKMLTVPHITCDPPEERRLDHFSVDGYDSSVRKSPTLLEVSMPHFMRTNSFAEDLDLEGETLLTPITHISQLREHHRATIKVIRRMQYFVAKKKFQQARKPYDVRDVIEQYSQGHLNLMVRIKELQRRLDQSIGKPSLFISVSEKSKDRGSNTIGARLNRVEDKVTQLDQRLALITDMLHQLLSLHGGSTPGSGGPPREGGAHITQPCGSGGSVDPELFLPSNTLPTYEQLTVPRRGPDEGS
CHO Tl ctr – KCNQ2 inhibitor counter-screen hit in parental CHO cells. shares compounds with KCNQ2 inh. thallium flux counter-screen; stronger effect = lower value. activity change, % at 10 µM. actives 14% (n = 1,000);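 further: 0% = vehicle negative controls with stimulus buffer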
KCNQ2 inh confirm – blocks rat KCNQ2 current in automated patch clamp; shares compounds with KCNQ2 inh; KCNQ2-expressing cells; calls only at 10 µM; actives 49% (n = 550); AID 588531
The depositor's hits bear a star; i = inactive; / = no result shown; + = active, no number. Unless noted, how the calls were made is not given here.

SMILES	KCNQ2 inh	KCNQ2 enhance	KCNQ2 inh conf	KCNQ1 spec	CHO Tl ctr	others
CCOC(=O)c1c(-c2cccs2)csc1NC(=O)CN1CC(C)OC(C)C1 (stereo not drawn)	-8.1*	-8.1	-19%*	i	i	KCNQ2 inh confirm=i
COc1ccc(C)cc1NC(=O)C(Sc1nnc2ccccn12)c1ccccc1 (stereo not drawn)	i	/	/	/	/
CCCCCC[N+](C)(C)CCSSCC[N+](C)(C)CCCCCC	i	0.45	/	/	/
Cc1ccc2c(c1)C1CN(C)CCC1N2C(=O)COc1ccc(N(C)C(=O)C(C)(C)C)cc1 (stereo not drawn)	i	/	/	/	/
Cc1sc2ncnc(SCC(=O)NC(=O)c3cccn3C)c2c1C	i	3.1	/	/	/
CCC/C(=N\NC(=O)c1ccco1)c1ccc(Cl)s1	i	0.47	/	/	/
Cc1ccc(-c2nnc(N3CCN(C(=O)COc4ccccc4)CC3)c3ccccc23)cc1	-7.6*	-7.6	-27%*	i	i	KCNQ2 inh confirm=+
CS(=O)(=O)N1CCN(C(=O)NC2CCCCC2)CC1	i	2	/	/	/
CCn1c(C(=O)N2CCC(Cc3ccccc3)CC2)cc2sccc21	-7.2*	-7.2	i	i	i
COc1cc2cc(C(c3nnnn3C3CCCC3)N3CCCCC3)c(=O)[nH]c2cc1OC (stereo not drawn)	-7*	-7	-22%*	i	i	KCNQ2 inh confirm=+
N#Cc1ccc(/C=C/C(=O)c2cccnc2)cc1	-11*	-11	-29%*	i	i	KCNQ2 inh confirm=i
Cc1ccccc1Oc1nc(-c2ccccn2)nc2ccccc12	i	0.86	/	/	/
O=CN1CCN(C(=O)CC(c2ccccc2)c2cc(Br)ccc2O)CC1 (stereo not drawn)	i	0.56	/	/	/
N#Cc1nc(COc2ccc(F)cc2)oc1N1CCN(Cc2ccccc2)CC1	-7*	-7	-16%*	i	i	KCNQ2 inh confirm=+
CCCC[C@@H]1C[C@H]1[C@@H](NC(=O)c1cccs1)c1ccc(C(F)(F)F)cc1	-8.7*	-8.7	-18%*	i	i	KCNQ2 inh confirm=i
Cc1cc(C)c2[nH]c(C(=O)N3CCC(n4nccc4NC(=O)C4CC4)CC3)c(C)c2c1	i	0.91	/	/	/
Cc1ccc2c(C)c(C(=O)N(C)Cc3nccn3C)oc2c1C	-7.6*	-7.6	i	i	i
O=C(c1cccc(C(F)(F)F)c1)c1c[nH]c(C(=O)NCC2CCCO2)c1 (stereo not drawn)	i	/	/	/	/
Cc1cccn2cc(COc3ccc(-c4ccccc4)cc3)nc12	i	/	/	/	/
CCCOC1CCCN(C(=O)CCc2nnc(CCCCc3ccccc3)o2)C1 (stereo not drawn)	i	/	/	/	/
Cc1cccc(N(CC(=O)NC2CCCC2)C(=O)CNC(=O)c2ccco2)c1C	i	0.8	/	/	/
CCCCOc1cccc(OCCCC)c1C(=O)Nc1cc(C)on1	-9.7*	-9.7	-43%*	-34%*	-34%*	KCNQ2 inh confirm=+
CCOC(=O)c1c(C)n(-c2ccc(C)cc2)c2ccc(OCC(O)CNCCCO)cc12 (stereo not drawn)	-11*	-11	i	i	i
CCOc1ccc(C2/C(=C(/O)c3ccc4c(c3)CC(C)O4)C(=O)C(=O)N2CCCn2ccnc2)cc1OCC (stereo not drawn)	i	/	/	/	/
O=C1[C@@H]2Cc3c([nH]c4ccccc34)CN2C(=O)CN1CCCO	i	0.73	/	/	/
SMILES	KCNQ2 inh	KCNQ2 enhance	KCNQ2 inh conf	KCNQ1 spec	CHO Tl ctr	others
CCC[C@@H](CN[C@@H](CNC)C(C)C)NCCCCc1ccccc1	i	/	/	/	/
CC(C)c1cc(C(=O)N2CCCC(N3CCN(c4ccc(F)cc4)CC3)C2)n(C)n1 (stereo not drawn)	i	/	/	/	/
O=C(c1ccco1)N1CCN(CCOCCOc2cccc3ccccc23)CC1	i	0.35	/	/	/
O=C(/C=C/c1cccc(F)c1)NC1CCN(Cc2ccccc2)CC1	i	0.69	/	/	/
COc1ccc(CCNC(=O)c2ccc3c(c2)N(Cc2ccc(F)cc2)CCS3)c(OC)c1	-8.1*	-8.1	i	i	i
Cc1ccc(-c2cc(C(=O)Nc3ccccc3C)c3ccccc3n2)o1	-10*	-10	-40%*	i	i	KCNQ2 inh confirm=+
CCOC(=O)c1c(NC(=S)Nc2ccc(C)cc2)sc2c1CCC2	i	0.01	/	/	/
O=C(COc1ccccc1Cl)NCCCNC(=O)c1cnccn1	i	/	/	/	/
CN(C(=O)CC1C(=O)NCCN1CC(c1ccccc1)c1ccccc1)C(C1CC1)C1CC1 (stereo not drawn)	i	/	/	/	/
COc1cccc(C2C(C(=O)Nc3ccc(C)cc3C)=C(C)Nc3ncnn32)c1OC (stereo not drawn)	-12*	-12	i	i	i
O=C(NC12CC3CC(CC(C3)C1)C2)c1ccccc1	i	/	/	/	/
Cc1cc(OCc2nnc(SC(C)C(=O)O)n2Cc2ccccc2)ccc1Cl (stereo not drawn)	i	/	/	/	/
CCOC(=O)C1CCCN(C(=O)/C(=C/c2ccco2)NC(=O)c2ccccc2)C1 (stereo not drawn)	i	0.28	/	/	/
CC1CN(C(=O)c2ccc(COc3ccc4ccccc4c3)o2)CC(C)O1 (stereo not drawn)	-10*	-10	i	i	i
CCOc1ccc(NC(=S)N2CCN(S(=O)(=O)c3ccccc3)CC2)cc1	i	/	/	/	/
COC(=O)C(Cc1ccccc1)NCC(=O)Nc1cccc(Cl)c1C (stereo not drawn)	-8.2*	-8.2	-36%*	i	i	KCNQ2 inh confirm=+
O=C1N/C(=N/S(=O)(=O)Cc2ccccc2)S/C1=C/c1ccc2c(c1)OCO2	i	0.37	/	/	/
O=C1CCc2cc(S(=O)(=O)NCCc3ccccc3)cc3c2N1CC3	i	0.04	/	/	/
COc1ccc(-c2n[nH]c(C)c2-c2cnn(-c3ccccc3)c2)c(O)c1	-8*	-8	i	i	i
O=C(O)c1ccc2c(c1)C(=O)N(CCc1c[nH]c3ccccc13)C2=O	i	0.31	/	/	/
Cc1ccccc1Oc1cccc(C(=O)/C(C#N)=C/N(C)C)c1	i	0.88	/	/	/
O=C(COc1ccc(Br)cc1)N(Cc1ccccc1)c1ccccn1	i	/	/	/	/
COc1ccc(C(=O)C/C(=C\C(=O)c2ccc(C)cc2)c2ccccc2)cc1	-7.7*	-7.7	i	i	i
CCC1CCCCN1C(=O)CCn1c(=O)oc2ccccc21 (stereo not drawn)	i	/	/	/	/
Cc1c(C(=O)N(Cc2nccn2C)C(C)C)oc2c(F)cccc12	i	0.43	/	/	/
SMILES	KCNQ2 inh	KCNQ2 enhance	KCNQ2 inh conf	KCNQ1 spec	CHO Tl ctr	others
CNCc1cc(Br)c(OCC(=O)Nc2ccccc2OC)c(OC)c1	i	0.95	/	/	/
O=C(CC(C(=O)O)c1ccc(Cl)cc1)c1ccccc1 (stereo not drawn)	i	/	/	/	/
Cc1ccc(OC(=O)CCC(=O)Nc2ccc(C(N)=O)cc2)cc1	i	/	/	/	/
Cc1cc(Br)cc(Br)c1OCC(=O)NNC(=O)c1ccoc1C	i	0.25	/	/	/
Cn1cccc1/C=C1\Cc2ccccc2C1=O	i	/	/	/	/
CCOC(=O)c1cnn(-c2ccc(F)cc2)c1N	i	0.59	/	/	/
COC(=O)Cc1c[nH]c2cccc(OCC(O)CN(Cc3ccc([N+](=O)[O-])cc3)C(C)(C)C)c12 (stereo not drawn)	-8.5*	-8.5	-20%*	i	i	KCNQ2 inh confirm=+
CN(C)c1ccc(C(=O)c2ccccc2C(=O)O)c(O)c1	i	0.86	/	/	/
CCN(CC)CC(O)CN(c1ccccc1)S(=O)(=O)c1ccc2ccccc2c1 (stereo not drawn)	i	2	/	/	/
